Consider 11 compounds from PubChem BioAssay (NCI).

Common to all, as to experiment: NCI-60 one-dose screen, 48 h (100 = growth as untreated, 0 = no growth, -100 = all killed)
The test system of one experiment is K-562 leukemia. As to conditions: 10 µM unless noted.
The next experiment has as its system MALME-3M melanoma. As to conditions: 10 µM unless noted.
The next experiment has as its system MDA-MB-231 breast. The note with it: 10 µM unless noted.
A further experiment deals with RXF 393 renal. The note with it: 10 µM unless noted.
In a further experiment the test system is SF-268 CNS. The note with it: 10 µM unless noted.
Another experiment has as its system SF-295 CNS. As to conditions: 10 µM unless noted.
The subject of a further experiment is SF-539 CNS. The note with it: 10 µM unless noted.
The test system of the next experiment is UACC-257 melanoma. The note with it: 10 µM unless noted.
The subject of another experiment is M14 melanoma. As to conditions: 10 µM unless noted.
A further experiment relates to HCT-15 colon. As to conditions: 10 µM unless noted.
In the next experiment the test system is HT29 colon. The note with it: 10 µM unless noted.
A further experiment concerns SNB-75 CNS. As to conditions: 10 µM unless noted.
Another experiment deals with SNB-19 CNS. As to conditions: 10 µM unless noted.
The subject of a further experiment is PC-3 prostate. The note with it: 10 µM unless noted.
The next experiment deals with UACC-62 melanoma. The note with it: 10 µM unless noted.
The next experiment has as its system LOX IMVI melanoma. The note with it: 10 µM unless noted.
The subject of another experiment is SK-MEL-28 melanoma. As to conditions: 10 µM.
A further experiment concerns SK-MEL-2 melanoma. As to conditions: 10 µM unless noted.
For the next experiment, the system named is U251 CNS. As to conditions: 10 µM unless noted.
The next experiment relates to SK-MEL-5 melanoma. As to conditions: 10 µM unless noted.

This is part of a sample that, as a whole, favours compounds with a hit. Of some 83,000 tested, about 20% had one in any assay.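 Testing used 96-well plates and a 48-hour single-concentration exposure. Example: -40 means 40% of the starting cells died.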 A number with no mark means an inactive call. Active and inactive are the calls of the source. Rule for the calls: active = growth percent below 10; inactive = the rest.

In the case of `COc1ccc(-c2nnc(COc3ccc(C(=O)/C=C/c4ccco4)cc3)o2)cc1`, the growth in the experiment on K-562 leukemia is 15.3%; in the experiment on MALME-3M melanoma, 125%; with MDA-MB-231 breast it was 90%; in the experiment on RXF 393 renal it was 65%; in the experiment on SF-268 CNS it was 58.1%; with SF-295 CNS, -2.9% (active). Further, the growth was 55.9% in the experiment with SF-539 CNS; 105% in the experiment on UACC-257 melanoma; 98.8% in the experiment on M14 melanoma; 68.3% in the experiment on HCT-15 colon; 20.3% with HT29 colon; 60.1% with SNB-75 CNS. Moreover, the growth in the experiment on SNB-19 CNS is 78.1%; in the experiment on PC-3 prostate, 86.2%; in the experiment with UACC-62 melanoma, 85.9%; in the experiment with LOX IMVI melanoma it was -30.5% (active); with SK-MEL-28 melanoma it was 90.9%; with SK-MEL-2 melanoma, 132%.
Turning to `CC1(O)COCCCCOc2c(CN)cccc2NC(=O)c2nc(cnc2N)-c2ccc(cc2)S(=O)(=O)C(C)(C)C1` (stereo unspecified), the growth was 0.195% (active) in the experiment with K-562 leukemia; -86.6% (active) in the experiment on MALME-3M melanoma; -76.3% (active) in the experiment on MDA-MB-231 breast; -76.2% (active) with RXF 393 renal; -66.6% (active) in the experiment with SF-268 CNS; -90.3% (active) in the experiment with SF-295 CNS. Also, the growth with SF-539 CNS was -93.4% (active); in the experiment with UACC-257 melanoma, -66.4% (active); with M14 melanoma, -76.7% (active); in the experiment with HCT-15 colon it was -82.7% (active); in the experiment with HT29 colon, 1.64% (active); in the experiment with SNB-19 CNS, -55.9% (active). The growth in the experiment with U251 CNS was -74.9% (active); in the experiment with PC-3 prostate it was 14%; in the experiment with SK-MEL-5 melanoma, -94.9% (active); with LOX IMVI melanoma, -86.3% (active); in the experiment with SK-MEL-28 melanoma, -87.8% (active).
For `CC(=O)c1ccc(Nc2nc(NCCO)nc(Nc3ccc(Cl)cc3)n2)cc1`, the growth with K-562 leukemia was 78%; with MALME-3M melanoma it was 93.5%; in the experiment on MDA-MB-231 breast, 82.5%; with RXF 393 renal, 67.2%; in the experiment with SF-268 CNS, 91.9%; with SF-295 CNS, 97.8%. For the same compound, the growth with SF-539 CNS is 87.2%; in the experiment on UACC-257 melanoma, 88.4%; with M14 melanoma, 114%; with HCT-15 colon, 73.9%; with HT29 colon, 96.8%; in the experiment on SNB-19 CNS it was 92.4%. Further, the growth is 99.7% in the experiment with U251 CNS; 90.5% in the experiment on PC-3 prostate; 74.9% in the experiment on SK-MEL-5 melanoma; 78% with UACC-62 melanoma; 87.9% with LOX IMVI melanoma; 95.2% in the experiment with SK-MEL-28 melanoma. The growth in the experiment with SK-MEL-2 melanoma was 95.2%.
On to `COc1cccc(-c2nn(C)c3sc(C(=O)NCCN4CCN(c5ccccc5F)CC4)cc23)c1`, for which the growth was -35.5% (active) in the experiment on K-562 leukemia; -87% (active) in the experiment with MALME-3M melanoma; 30.8% in the experiment on MDA-MB-231 breast; 41.3% in the experiment with RXF 393 renal; 76.9% with SF-268 CNS; -55.6% (active) in the experiment on SF-295 CNS. Besides, the growth in the experiment with SF-539 CNS was 56.4%; with UACC-257 melanoma, -67.3% (active); in the experiment on M14 melanoma, -90.1% (active); in the experiment with HCT-15 colon, 29.3%; with HT29 colon, 17%; with SNB-19 CNS, 92.4%. The growth in the experiment with U251 CNS is 59%; with PC-3 prostate, 38.3%; with SK-MEL-5 melanoma, -79.6% (active); with UACC-62 melanoma, -72.1% (active); in the experiment with SK-MEL-28 melanoma, -75.2% (active); with SK-MEL-2 melanoma, 99.4%.
With `O=C(CN1C=NC2C(N3CCOCC3)=NC=NC21)c1cccc2ccccc12` (stereo unspecified), the growth in the experiment on K-562 leukemia is 107%; in the experiment with MALME-3M melanoma, 114%; in the experiment with MDA-MB-231 breast, 88.1%; with RXF 393 renal it was 100%; in the experiment with SF-268 CNS it was 84.7%; with SF-295 CNS it was 102%. Moreover, the growth with SF-539 CNS was 98.9%; in the experiment on UACC-257 melanoma, 101%; in the experiment with M14 melanoma, 105%; in the experiment with HCT-15 colon it was 95.8%; with HT29 colon, 111%; in the experiment with SNB-19 CNS it was 96.7%. Moreover, the growth is 101% in the experiment on U251 CNS; 85.2% with PC-3 prostate; 85.5% in the experiment on UACC-62 melanoma; 91.9% in the experiment with LOX IMVI melanoma; 109% in the experiment with SK-MEL-28 melanoma; 99% in the experiment with SK-MEL-2 melanoma.
Regarding `CCOc1cc2c(cc1OCC)C(c1cc(C)c(O)c(C)c1)NCC2` (stereo unspecified), the growth with K-562 leukemia was 78.6%; with MALME-3M melanoma it was 99.1%; in the experiment on MDA-MB-231 breast, 95.7%; with RXF 393 renal it was 99.4%; in the experiment on SF-268 CNS it was 103%; with SF-295 CNS, 93.1%. For the same compound, the growth was 109% in the experiment with SF-539 CNS; 94.3% in the experiment on UACC-257 melanoma; 98.5% with M14 melanoma; 91.2% in the experiment on HCT-15 colon; 98% with HT29 colon; 101% in the experiment on SNB-19 CNS. Further, the growth is 94% in the experiment on U251 CNS; 82% in the experiment with PC-3 prostate; 99.9% with SK-MEL-5 melanoma; 91.3% with UACC-62 melanoma; 99.6% with LOX IMVI melanoma; 107% with SK-MEL-28 melanoma. Also, the growth in the experiment with SK-MEL-2 melanoma is 98.3%.
Take `O=C1/C(=C/c2ccc(O)cc2)COc2ccc(O)c(O)c21`: the growth with K-562 leukemia was 4.59% (active); with MALME-3M melanoma it was -6.72% (active); in the experiment on MDA-MB-231 breast, 20.2%; in the experiment on RXF 393 renal, 9.98% (active); in the experiment with SF-268 CNS, 24.5%; in the experiment on SF-295 CNS, 95.6%. The growth in the experiment on SF-539 CNS is -13.7% (active); in the experiment with UACC-257 melanoma it was 63.2%; with M14 melanoma, 64.7%; in the experiment on HCT-15 colon, -29.3% (active); in the experiment on HT29 colon it was 44.6%; in the experiment with SNB-19 CNS, 46.9%. Further, the growth in the experiment with U251 CNS was 9.17% (active); in the experiment on PC-3 prostate, 41.9%; with SK-MEL-5 melanoma, 44.1%; with LOX IMVI melanoma, -48.1% (active); with SK-MEL-28 melanoma, 52.7%; in the experiment with SK-MEL-2 melanoma, 85.2%.
`COc1cc(C(=O)NN=C2c3ccccc3-c3ccccc32)cc(OC)c1OC`: the growth in the experiment on K-562 leukemia is 13.9%; in the experiment with MALME-3M melanoma it was 44.4%; in the experiment with MDA-MB-231 breast, 49.1%; in the experiment with RXF 393 renal, 16.7%; with SF-268 CNS, 45.1%; in the experiment with SF-295 CNS it was -0.172% (active). The growth was 4.99% (active) in the experiment on SF-539 CNS; 38.1% with UACC-257 melanoma; 17.6% in the experiment on M14 melanoma; 27.2% with HCT-15 colon; 5.22% (active) with HT29 colon; 42.4% with SNB-19 CNS. Besides, the growth is 20.9% in the experiment on U251 CNS; 31% with PC-3 prostate; 7.14% (active) in the experiment with SK-MEL-5 melanoma; 44.2% in the experiment on UACC-62 melanoma; 28.7% in the experiment with LOX IMVI melanoma; 46.6% in the experiment with SK-MEL-28 melanoma. For the same compound, the growth in the experiment with SK-MEL-2 melanoma is 6.51% (active).
In the case of `COc1ccc2sc(N(Cc3cccnc3)C(=O)c3ccc(C#N)cc3)nc2c1`, the growth was 16.4% in the experiment with K-562 leukemia; 60.9% in the experiment with MALME-3M melanoma; 71.5% with MDA-MB-231 breast; 92.8% with RXF 393 renal; 87.7% in the experiment with SF-268 CNS; 35.6% in the experiment on SF-295 CNS. For the same compound, the growth was 70.5% with SF-539 CNS; -46.3% (active) with UACC-257 melanoma; 25.4% in the experiment with M14 melanoma; 66.1% in the experiment with HCT-15 colon; 23.4% in the experiment with HT29 colon; 98.6% in the experiment on SNB-19 CNS. Moreover, the growth is 67.4% in the experiment with U251 CNS; 78.2% with PC-3 prostate; 80.9% in the experiment with SK-MEL-5 melanoma; 86.9% in the experiment on UACC-62 melanoma; 75.9% in the experiment with LOX IMVI melanoma; 50.2% in the experiment on SK-MEL-28 melanoma. Also, the growth in the experiment on SK-MEL-2 melanoma was 109%.
In the case of `O=C(/C=C/c1ccc(F)cc1)c1ccc(Nc2nc(NCCO)nc(Nc3ccc(Cl)cc3)n2)cc1`, the growth in the experiment on K-562 leukemia is 45.4%; with MALME-3M melanoma, 96.6%; in the experiment on MDA-MB-231 breast, 71.9%; in the experiment with RXF 393 renal it was 51.2%; in the experiment with SF-268 CNS, 71.9%; in the experiment on SF-295 CNS it was 91%. Also, the growth with SF-539 CNS was 74.4%; in the experiment with UACC-257 melanoma it was 99.5%; in the experiment with M14 melanoma, 83.3%; with HCT-15 colon, 26.7%; in the experiment with HT29 colon it was 22.4%; in the experiment on SNB-19 CNS it was 93.4%. Moreover, the growth was 27% with U251 CNS; 68% with PC-3 prostate; 75.4% in the experiment on SK-MEL-5 melanoma; 74.5% with UACC-62 melanoma; 37.3% in the experiment with LOX IMVI melanoma; 86.9% with SK-MEL-28 melanoma. Besides, in the experiment on SK-MEL-2 melanoma, the growth is 103%.
Regarding `O=S1(=O)N(Cc2ccccc2)[C@@H](Cc2ccccc2)[C@H](O)[C@H](O)[C@H](Cc2ccccc2)N1Cc1ccccc1`, the growth is 3.12% (active) in the experiment on K-562 leukemia; -14.2% (active) in the experiment with MALME-3M melanoma; -7.98% (active) in the experiment on MDA-MB-231 breast; -40.8% (active) with RXF 393 renal; 25.3% with SF-268 CNS; -11.2% (active) in the experiment on SF-295 CNS. The growth was -5.16% (active) in the experiment on SF-539 CNS; -22.1% (active) in the experiment on UACC-257 melanoma; -2.4% (active) in the experiment on M14 melanoma; 3.16% (active) in the experiment with HCT-15 colon; 6.95% (active) in the experiment with HT29 colon; 17% in the experiment with SNB-19 CNS. For the same compound, the growth in the experiment with U251 CNS was 4.33% (active); in the experiment on PC-3 prostate, 4.89% (active); with SK-MEL-5 melanoma, -1.02% (active); in the experiment with LOX IMVI melanoma it was -11.3% (active); in the experiment on SK-MEL-2 melanoma, -5.68% (active).
